Sampled rows, rich in hits. Any-hit rate of the full collection: about 3.3%.
NS1 function inh = inhibitors of influenza NS1 protein function; 270,000 compounds, 0.4% hits; AID 2326; Potency, µM (highest dose often 46.1 µM), inactives show at the top dose activity, positive = more growth; calls by dose curve; note: actives are rising curves; nearly all actives have a fitted effect of over 50% in size
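Read-out: OD600 growth recovery of NS1-expressing budding yeast. Cells grown overnight at 30C in -URA glucose medium, washed, resuspended and diluted 1:100 in 2% galactose assay medium, pH 6.0. Same strain lacking NS1 served as positive control.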
RE007 growth inh = less growth of the S. pombe RE007 Vpr strain; S. pombe RE007 Vpr strain, BacTiter-Glo ATP luminescence, 24 h; Potency, µM (doses to about 92.2 µM), inactives show at the top dose activity change, negative = less growth, actives largely listed as inhibitors; 360,000 compounds, 0.21% hits; AID 651644; active = well fitted falling curve with a large enough effect; inconclusive = small, poorly fitted or top-dose-only effect; inactive = no such curve, though single readings can be large or run the other way; note: % is set by controls: 0 for no effect and ±100 for the full control effect; nearly all actives have a fitted effect of over 50% in size
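Fission yeast strain RE007, carrying one chromosomally integrated HIV-1 vpr copy, was seeded at OD 0.01 in PMG+AL medium with 23 nL pinned compound. After 24 h at 30 °C and 99% humidity, viability was read by BacTiter-Glo luminescence.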
TbPYK inhibitor = T. brucei pyruvate kinase inhibition. Potency, µM (series often up to 76.8 µM), for inactives: at the top dose activity, negative = inhibition, usual class: inhibitors. AID 624173. 410,000 compounds, 0.12% hits. TbPYK enzyme, Kinase-Glo Plus ATP luminescence, 45 min; note: % is set by controls: 0 for no effect and ±100 for the full control effect; nearly all actives have a fitted effect of over 50% in size
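Quantitative HTS: titrated library compounds versus trypanosomal pyruvate kinase in TEA buffer (pH 7.2) containing KCl, MgCl2, BSA and Tween-20. Reactions were initiated with ADP, 130 uM final. Kinase-Glo Plus luminescence was read after 45 min at RT.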
Sm TGR inh = blocks Schistosoma mansoni thioredoxin glutathione reductase. Q962Y6. purified TGR, DTNB reduction, TNB absorbance 405 nm. Potency, µM (titrated, usually from 114 µM), inactives show at the highest dose activity change, negative = inhibition, actives largely listed as inhibitors. 360,000 compounds, 3% hits. AID 485364; note: % is set by controls: 0 for no effect and ±100 for the full control effect; nearly all actives have a fitted effect of over 60% in size
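First, TGR (20 nM dispensed) and NADPH were mixed with compound. Second, a 15 min room-temperature incubation followed. Third, further NADPH and then DTNB were added to start the reaction. Finally, TNB absorbance was monitored kinetically.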
LmPK inh = blocks Leishmania mexicana pyruvate kinase activity; purified LmPK, Kinase-Glo ATP luminescence, 1 h; Q27686; 290,000 compounds, 0.37% hits; Potency, µM (highest dose often 57.5 µM), for the others: top-dose activity change, negative = inhibition, actives largely listed as inhibitors; note: % is set by controls: 0 for no effect and ±100 for the full control effect
Target sequence (Q27686 whole entry, looked up): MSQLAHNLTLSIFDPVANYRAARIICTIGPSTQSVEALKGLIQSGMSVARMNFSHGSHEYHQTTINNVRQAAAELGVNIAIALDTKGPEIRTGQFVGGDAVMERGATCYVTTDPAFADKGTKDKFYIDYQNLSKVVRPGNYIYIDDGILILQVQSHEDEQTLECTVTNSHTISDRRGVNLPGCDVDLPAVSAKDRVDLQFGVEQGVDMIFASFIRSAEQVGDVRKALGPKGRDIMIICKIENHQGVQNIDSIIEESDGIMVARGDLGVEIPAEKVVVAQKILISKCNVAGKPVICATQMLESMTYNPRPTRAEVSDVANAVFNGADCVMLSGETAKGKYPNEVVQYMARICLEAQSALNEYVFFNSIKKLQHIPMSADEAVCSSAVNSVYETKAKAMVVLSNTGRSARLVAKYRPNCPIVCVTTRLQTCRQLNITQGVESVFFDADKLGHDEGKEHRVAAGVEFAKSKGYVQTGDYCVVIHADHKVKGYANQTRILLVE
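qHTS format; LmPK 0.1 nM; substrates PEP 0.5 mM and ADP 0.1 mM. One-hour room-temperature incubation, then coupled luciferase luminescence; 0.5 nM enzyme wells mark activation.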
SARS PLP yeast = SARS-CoV PLP inhibition in yeast. S. cerevisiae expressing SARS-CoV PLpro, growth rescue. Potency, µM (highest dose often 32.9 µM), without a hit: top-dose activity, positive = growth rescue, most hits filed as activators. 330,000 compounds, 0.19% hits; calls by dose curve; note: 0% is about no effect; nearly all actives have a fitted effect of over 55% in size
* hit, by the source's call; ? = inconclusive; · = no result given. Unless noted, calls come from the whole dose curve; as a rule, active = well fitted curve in the direction sought with a large enough effect; inconclusive = small, poorly fitted or top-dose-only effect, or another doubt; inactive = no such curve, though single readings can be large; an effect the other way counts as inactive or inconclusive. Potency is the fitted concentration of half-maximal effect.

SMILES	NS1 function inh	RE007 growth inh	TbPYK inhibitor	Sm TGR inh	LmPK inh	SARS PLP yeast
CCc1ccc(CCC(=O)Nc2nc(CC(C)=O)ns2)o1	9.1%	16.1%	-1.7%	39.8µM*	3.0%	5.7%
CCOc1ccc(CCNC(=O)/C=C/c2ccco2)cc1OCC	-10.8%	22.4%	-16.8%	6.31µM*	-11.7%	-0.2%
Cc1ccc(CNC(=O)C2CCN(S(=O)(=O)c3ccc4[nH]c(=O)ccc4c3)CC2)cc1	·	·	0.3%	7.2%	·	·
CCN(CC)CCN(C(=O)CCS(=O)(=O)c1ccccc1)c1nc2cc(C)cc(C)c2s1	-16.3%	-0.5%	-18.7%	?	-8.9%	-9.9%
C#CCNC(=O)C1=C[C@@H](c2ccc(C#C)cc2)C[C@@H](OCCCCO)O1	·	0.5%	-1.3%	·	·	·
Oc1ccc(CNc2cccc(F)c2F)c2cccnc12	·	·	·	0.112µM*	·	1.6%
O=C(NC(=C(Cl)Cl)S(=O)(=O)c1ccc(Cl)cc1)c1ccccc1	-4.8%	-4.0%	2.4%	3.55µM*	10.8%	2.2%
Cc1oc(-c2ccccc2F)nc1CS(=O)CC(=O)NC1CCCC1 (stereo unspecified)	20.1%	-9.9%	-10.8%	14.1µM*	-1.8%	-0.7%
c1ccc(-n2ncc3c(NCCN4CCCCC4)ncnc32)cc1	-7.5%	-7.8%	2.1%	50.1µM*	-1.8%	-1.8%
Cc1oc(-c2ccccc2F)nc1CS(=O)(=O)CC(=O)NC1CCCC(C)C1C (stereo unspecified)	-1.1%	7.7%	2.9%	-22.5%	-0.3%	-10.7%
COc1ccc(OC)c2c1C(=O)c1ccccc1C2=O	-6.3%	-8.4%	0.5%	-1.6%	-14.8%	-24.6%
Cc1ccc(CN2C(=O)CN(C3CCCCCC3)C(=O)C2c2ccc(F)cc2)cc1 (stereo unspecified)	·	·	3.0%	2.9%	·	·
O=C(O)c1ccc(S(=O)(=O)/N=C2\C=C(Nc3ccccc3F)C(=O)c3ccccc32)cc1	-32.8%	?	0.4%	44.7µM*	-12.9%	-32.9%
O=C(Cn1cc(C(=O)C(F)(F)F)c2ccccc21)N1CCCCCC1	·	·	-3.4%	-5.7%	·	·
Cc1c(CNCCCc2ccccc2)c(C(=O)O)c(C)n1Cc1cccc(Cl)c1	·	·	-2.4%	-2.8%	·	·
COC(=O)C1=C(C)NC(=O)/C1=C\c1cc(C)n(-c2cccc(C)c2)c1C	16.1%	19.1%	-14.0%	25.1µM*	3.0%	-4.1%
Nc1ccc(Nc2ccccc2)c(Cl)c1	-73.1%	117.3%	-1.0%	11.2µM*	1.3%	-12.3%
COc1ccc(CCNC(=O)/C=C/c2ccco2)cc1	3.1%	-9.3%	?	10µM*	1.7%	0.4%
O=C(OCC(=O)N1CCN(c2ccccc2)CC1)c1ccc2ccccc2n1	-14.8%	-19.8%	-5.8%	44.7µM*	-1.1%	5.8%
O=C1c2ccccc2C(=O)N1c1cccc(-c2csc(Nc3ccc4c(c3)OCO4)n2)c1	28.8%	·	·	50.1µM*	-0.5%	15.3%
O=C(NCc1ccccc1)C12CN(Cc3ccccc3)CC1C(c1cccc([N+](=O)[O-])c1)=NO2 (stereo unspecified)	-1.9%	2.0%	0.0%	11.6%	1.7%	-23.8%
Cn1cccc1-c1cc2n(n1)CCC(=O)N2CC(=O)Nc1ccc(F)cc1Cl	·	·	-5.0%	-10.7%	·	·
CCOc1ccc(NC(=O)C2Cc3ccccc3N2C(=O)c2ccccc2)cc1 (stereo unspecified)	·	·	3.0%	50.1µM*	·	·

From PubChem BioAssay
